Measured values: PubChem BioAssay (Tox21)
Results filed as inconclusive are left out. Unmarked numbers belong to inactive results. The call rests on the fitted dose curve; in most records, active means well fitted activation curve with a large enough effect in the signal ratio in the repeat runs (not every such curve was filed as active); inconclusive means weak or mixed curves, or effect the other way; inactive means flat fitted curve, though single readings scatter; the % refers to the signal ratio.

Each compound was assayed against Estrogen receptor beta (Homo sapiens) (UniProt Q92731) (assay: qHTS assay to identify small molecule agonists of the estrogen receptor beta (ER-beta) signaling pathway (AID 1259377)). Settings: ER-beta-UAS-bla HEK293T, beta-lactamase FRET ratio, 16 h; series mostly up to 92.4 µM; activation: at the top concentration.
Sequence of Estrogen receptor beta (Homo sapiens) (Q92731 whole entry, looked up): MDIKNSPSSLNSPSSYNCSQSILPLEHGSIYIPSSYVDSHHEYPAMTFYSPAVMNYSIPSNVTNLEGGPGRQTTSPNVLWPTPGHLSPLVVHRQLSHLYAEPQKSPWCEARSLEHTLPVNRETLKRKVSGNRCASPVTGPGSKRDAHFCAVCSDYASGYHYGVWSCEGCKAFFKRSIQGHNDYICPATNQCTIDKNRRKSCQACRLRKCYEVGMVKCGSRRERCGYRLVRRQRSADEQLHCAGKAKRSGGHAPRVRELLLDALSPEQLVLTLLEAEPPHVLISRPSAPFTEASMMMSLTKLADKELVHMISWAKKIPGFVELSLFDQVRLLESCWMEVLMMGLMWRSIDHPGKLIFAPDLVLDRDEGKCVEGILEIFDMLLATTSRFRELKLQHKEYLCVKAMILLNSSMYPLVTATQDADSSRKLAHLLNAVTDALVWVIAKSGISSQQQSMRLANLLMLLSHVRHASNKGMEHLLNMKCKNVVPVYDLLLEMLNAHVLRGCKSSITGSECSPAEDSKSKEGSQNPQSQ
Source text: U.S. Tox21 Program National Center for Advancing Translational Sciences [NCATS] NIH Chemical Genomics Center [NCGC] U.S. Environmental Protection Agency [EPA] National Institutes of Environmental Health Sciences [NIEHS] National Toxicology Program [NTP] U.S. Food and Drug Administration [FDA] Tox21 Assay Overview: Estrogen receptor (ER), a nuclear hormone receptor, plays an important role in development, metabolic homeostasis and reproduction. Two subtypes of ER, ER-alpha and ER-beta, have similar expression patterns with some uniqueness in both types. Endocrine disrupting chemicals (EDCs) and their interactions with steroid hormone receptors like ER causes disruption of normal endocrine function. To identify the compounds that activate ER signaling, an ER beta-UAS-bla GripTite cell line (Life technologies, Madison, WI, USA) containing a beta-lactamase reporter gene under the control of an Upstream Activator Sequence (UAS) was used to screen Tox21 10K compound library.
Tox21 Assay Protocol Summary: ER-beta-UAS-bla HEK293T cells were dispensed at 2,000 cells/5 uL of assay medium containing 2% charcoal stripped FBS per well into black wall/clear-bottom 1536-well plates using a Multidrop Combi (ThermoFisher Scientific, Waltham, MA) dispenser. After the assay plates were incubated at a 37C and 5% CO2 for 6 hr, 23 nL of compounds dissolved in DMSO, positive controls or DMSO only was transferred to the assay plate by a Pintool station (Kalypsys, San Diego, CA). The plates were incubated at 37C and 5% CO2 for 16 hr. Then 1 uL of LiveBLAzerTM B/G FRET substrate was added using a BioRAPTR FRD (Flying Reagent Dispenser, Aurora Discovery, San Diego, CA). After the plates were incubated at room temperature for 2 hours, fluorescence intensity was measured by an Envision plate reader (PerkinElmer, Shelton, CT).
On the % scale 0 is the no-effect control and ±100 the full control effect.

**Q.** `N#CCN(CC#N)CCN(CC#N)CC#N` was tested. Which “activation” value did it give?
**A.** 0.214%

**Q.** For `CC(C)(C)CC(C)(C)N`, which “activation” value is on record?
**A.** 1.25%

**Q.** `C#CC(C)(O)CC(C)C` (stereo not given) was tested. Which “activation” value did it give?
**A.** -0.0735%

**Q.** How did the “activation” value turn out when `CCCCN(CCO)CCO` was run?
**A.** 2.81%

**Q.** For `C=CCOCC(O)CS(=O)(=O)O` (stereo not given), which “activation” value is on record?
**A.** -2.84%

**Q.** Which “activation” value does the source give for `C/C=C1\C(=O)C[C@H]2[C@@H]3CCC4=CC(=O)CC[C@]4(C)[C@H]3CC[C@]12C` here?
**A.** -6.29% [at 42.5 µM]

**Q.** With `NC(=O)c1ncn([C@@H]2O[C@H](CO)[C@@H](O)[C@H]2O)c1O` as the compound, how does the “activation” value read?
**A.** -0.592% [at 42.5 µM]

**Q.** For `COc1cccc(Br)c1`, which “activation” value is on record?
**A.** 4.17%

**Q.** For `CC(CCO)CCCC(C)(C)O` (stereo not given), which “activation” value is on record?
**A.** -1.87%

**Q.** Which “activation” value does the source give for `COc1cccc(OC)c1` here?
**A.** -0.028%

**Q.** Which “activation” value does the source give for `O=C1CC2(CCCC2)CC(=O)N1` here?
**A.** 4.53% [at 42.5 µM]

**Q.** With `O=C(O)Cc1cc(I)c(Oc2cc(I)c(O)c(I)c2)c(I)c1` as the compound, how does the “activation” value read?
**A.** -0.669% [at 42.5 µM]

**Q.** How did the “activation” value turn out when `CCC(C(=O)NC(N)=O)c1ccccc1` (stereo not given) was run?
**A.** 1.36%

**Q.** How did the “activation” value turn out when `Oc1ccc2c(c1)OC[C@@H](N1CCC(O)(c3ccc(F)cc3)CC1)[C@H]2O` was run?
**A.** -0.701% [at 42.5 µM]

**Q.** `O=C(O)c1cccc(C(=O)O)n1` was tested. Which “activation” value did it give?
**A.** 8.2%

**Q.** Which “activation” value does the source give for `O=C1OC(=O)c2cc([N+](=O)[O-])ccc21` here?
**A.** 1.98%

**Q.** `N#CC1(O)CCCCC1` was tested. Which “activation” value did it give?
**A.** -1.51%

**Q.** `COc1ccc(N=[N+]([O-])c2ccc(OC)cc2)cc1` was tested. Which “activation” value did it give?
**A.** -0.868%

**Q.** `CC(=O)OC(C)(C)C` was tested. Which “activation” value did it give?
**A.** 1.95%

**Q.** With `O=S(=O)(O)c1ccccc1O` as the compound, how does the “activation” value read?
**A.** -0.916%

**Q.** `FC(F)(F)C(F)(F)C(F)(F)C(F)(F)C(F)(F)C(F)(F)C(F)(F)C(F)(F)C(F)(F)C(F)(F)F` was tested. Which activation did it give?
**A.** -4.79% [at 8.39 µM]

**Q.** With `Cc1c(C)n(CCN(C)C)c2ccc(C(=O)OCCN(C)C)cc12` as the compound, how does the “activation” value read?
**A.** -1.16% [at 42.5 µM]

**Q.** Which “activation” value does the source give for `NC(=O)Nc1nc2ccccc2[nH]1` here?
**A.** 0.182%

**Q.** With `CCC(C)(C)C1CCC(OC)CC1` (stereo not given) as the compound, how does the “activation” value read?
**A.** -1.6%

**Q.** How did the “activation” value turn out when `CC(C)(O)C(=O)c1ccc(OCCO)cc1` was run?
**A.** 2.04%

**Q.** For `CCCCCCCCC=O`, which “activation” value is on record?
**A.** -1.25%

**Q.** How did the “activation” value turn out when `O=C(CCOCCOCCOCCOCCC(=O)Nc1c(I)cc(I)c(C(=O)O)c1I)Nc1c(I)cc(I)c(C(=O)O)c1I` was run?
**A.** 0.43% [at 42.5 µM]

**Q.** How did the “activation” value turn out when `c1cc(CN2CCCCC2)cc(OCCCNc2nc3ccccc3s2)c1` was run?
**A.** 1.83% [at 42.5 µM]

**Q.** For `CCN(CC)S(=O)(=O)c1ccc(C(=O)O)cc1`, which “activation” value is on record?
**A.** 0.408% [at 42.5 µM]

**Q.** How did the “activation” value turn out when `CCCCOCC(C)OCC(C)O` (stereo not given) was run?
**A.** -2.59%

**Q.** For `N#CCc1ccccc1[N+](=O)[O-]`, which “activation” value is on record?
**A.** -1.39%

**Q.** With `CC12CCC(CC1=O)C2(C)C` (stereo not given) as the compound, how does the “activation” value read?
**A.** 1.39%

**Q.** `CCC(C)OC(=O)N1CCCCC1CCO` (stereo not given) was tested. Which “activation” value did it give?
**A.** -0.0349%

**Q.** How did the “activation” value turn out when `Cc1ccccc1C(=O)O` was run?
**A.** 2.79%

**Q.** Which “activation” value does the source give for `Nc1nc2c(ncn2CCC(CO)CO)c(=O)[nH]1` here?
**A.** -0.0404% [at 42.5 µM]

**Q.** For `Cc1ccccc1Br`, which “activation” value is on record?
**A.** 1.28%

**Q.** With `NCC[C@H](O)C(=O)N[C@@H]1C[C@H](N)[C@@H](O[C@H]2O[C@H](CN)[C@@H](O)[C@H](O)[C@H]2O)[C@H](O)[C@H]1O[C@H]1O[C@H](CO)[C@@H](O)[C@H](N)[C@H]1O` as the compound, how does the activation read?
**A.** 0.597% [at 0.348 µM]

**Q.** `[O-][N+](=Nc1ccccc1)c1ccccc1` was tested. Which “activation” value did it give?
**A.** -1.01%

**Q.** Which “activation” value does the source give for `O=S(=O)(c1cccc2cnccc12)N1CCCNCC1` here?
**A.** 0.171% [at 42.5 µM]

**Q.** With `CCCC=O` as the compound, how does the “activation” value read?
**A.** 7.89%
